HP1b binding inh = blocks HP1-beta chromodomain binding to methylated histone tails; P83916; AlphaScreen HP1-beta / biotin-H3K9me3 peptide binding; Potency, µM (titrated, usually from 114 µM), without a hit: at the top dose activity change, negative = inhibition, usual class: inhibitors; actives 0.56% (n = 390,000); note: nearly all actives have a fitted effect of over 70% in size
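Compound inhibition of the preformed complex between 50 nM HP1-beta and 50 nM biotinylated H3K9me3 peptide was read by AlphaScreen. Buffer was PBS pH 7.4 with 0.01% Tween-20. Incubations ran 30 min at room temperature, with 10 ug/mL donor/acceptor beads.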
BAZ2B block = blocks human BAZ2B; Q9UIF8; actives 4.4% (n = 360,000); Potency, µM (titrated, usually from 114 µM), inactives show at the top dose activity change, negative = inhibition, actives largely listed as inhibitors; AID 504333; AlphaScreen BAZ2B-H3K14Ac peptide displacement; note: % is set by controls: 0 for no effect and ±100 for the full control effect; nearly all actives have a fitted effect of over 60% in size
Target sequence (Q9UIF8 whole entry, looked up): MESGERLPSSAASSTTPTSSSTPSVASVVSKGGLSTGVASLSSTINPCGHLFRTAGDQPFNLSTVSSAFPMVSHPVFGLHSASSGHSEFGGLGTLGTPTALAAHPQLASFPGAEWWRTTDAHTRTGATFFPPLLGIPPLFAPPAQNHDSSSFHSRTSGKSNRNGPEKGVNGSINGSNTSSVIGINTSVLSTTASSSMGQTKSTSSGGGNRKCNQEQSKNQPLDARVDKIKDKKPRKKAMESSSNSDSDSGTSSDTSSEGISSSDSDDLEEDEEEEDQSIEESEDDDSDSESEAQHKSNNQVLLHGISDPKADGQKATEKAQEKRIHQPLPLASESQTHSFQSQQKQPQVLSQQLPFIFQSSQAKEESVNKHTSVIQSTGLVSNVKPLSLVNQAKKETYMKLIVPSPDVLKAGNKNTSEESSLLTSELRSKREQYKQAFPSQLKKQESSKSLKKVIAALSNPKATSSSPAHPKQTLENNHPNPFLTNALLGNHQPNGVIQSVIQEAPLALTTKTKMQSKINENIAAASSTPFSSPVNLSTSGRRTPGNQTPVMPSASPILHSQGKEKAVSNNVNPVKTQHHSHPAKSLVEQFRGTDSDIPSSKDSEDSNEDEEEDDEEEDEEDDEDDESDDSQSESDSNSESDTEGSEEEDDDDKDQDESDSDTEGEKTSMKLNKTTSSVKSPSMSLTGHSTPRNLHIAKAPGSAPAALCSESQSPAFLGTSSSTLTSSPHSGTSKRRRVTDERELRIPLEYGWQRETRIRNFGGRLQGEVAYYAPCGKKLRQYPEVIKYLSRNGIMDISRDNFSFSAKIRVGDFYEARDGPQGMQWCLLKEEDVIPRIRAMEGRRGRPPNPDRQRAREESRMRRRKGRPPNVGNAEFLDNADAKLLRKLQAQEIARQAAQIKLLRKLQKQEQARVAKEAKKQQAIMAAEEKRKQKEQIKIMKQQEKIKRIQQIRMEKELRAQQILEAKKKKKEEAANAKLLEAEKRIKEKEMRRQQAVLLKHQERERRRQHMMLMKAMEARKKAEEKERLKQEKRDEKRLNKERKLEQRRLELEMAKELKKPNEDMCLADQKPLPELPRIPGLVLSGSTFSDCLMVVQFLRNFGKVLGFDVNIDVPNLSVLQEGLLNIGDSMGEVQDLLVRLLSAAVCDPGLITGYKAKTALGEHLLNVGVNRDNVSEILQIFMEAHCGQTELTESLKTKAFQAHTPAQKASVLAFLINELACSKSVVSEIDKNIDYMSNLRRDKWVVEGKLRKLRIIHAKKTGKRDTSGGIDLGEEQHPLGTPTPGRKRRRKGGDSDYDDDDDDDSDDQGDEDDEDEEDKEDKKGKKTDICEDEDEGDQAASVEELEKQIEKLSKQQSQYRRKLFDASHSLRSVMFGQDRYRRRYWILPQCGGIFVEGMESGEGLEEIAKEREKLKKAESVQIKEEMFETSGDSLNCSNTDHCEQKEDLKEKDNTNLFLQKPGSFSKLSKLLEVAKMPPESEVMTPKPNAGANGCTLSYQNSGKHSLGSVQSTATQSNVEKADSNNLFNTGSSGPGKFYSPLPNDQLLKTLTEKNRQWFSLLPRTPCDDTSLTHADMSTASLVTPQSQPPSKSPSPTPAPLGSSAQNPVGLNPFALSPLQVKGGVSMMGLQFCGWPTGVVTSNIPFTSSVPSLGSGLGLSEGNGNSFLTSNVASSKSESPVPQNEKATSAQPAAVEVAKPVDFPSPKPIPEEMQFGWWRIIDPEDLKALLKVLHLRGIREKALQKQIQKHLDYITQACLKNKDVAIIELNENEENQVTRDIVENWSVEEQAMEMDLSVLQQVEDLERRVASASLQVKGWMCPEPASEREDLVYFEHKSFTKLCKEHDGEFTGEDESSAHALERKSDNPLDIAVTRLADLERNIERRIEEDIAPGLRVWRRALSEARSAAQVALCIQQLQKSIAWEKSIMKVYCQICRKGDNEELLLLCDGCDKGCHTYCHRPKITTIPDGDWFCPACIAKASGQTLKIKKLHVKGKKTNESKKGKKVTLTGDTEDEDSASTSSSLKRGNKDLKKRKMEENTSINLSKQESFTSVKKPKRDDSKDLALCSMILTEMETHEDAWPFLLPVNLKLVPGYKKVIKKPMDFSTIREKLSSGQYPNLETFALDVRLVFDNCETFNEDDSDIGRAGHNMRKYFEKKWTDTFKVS
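Multi-concentration screen (max 110 uM) measuring displacement of acetylated histone H3 peptide from BAZ2B by AlphaScreen, using 50 nM protein, 50 nM peptide and 10 ug/mL streptavidin donor plus Ni-chelate acceptor beads.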
Sfp inh = Sfp phosphopantetheinyl transferase inhibition; Q9F4F7; Biochemical Sfp PPTase activity, qHTS; Potency, µM, inactives show largest response in the series, negative = inhibition, usual class: inhibitors; actives 3.5% (n = 310,000);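 note: the enzyme is Sfp with the accession as filed and its product quenches rhodamine fluorescence; 0% = enzyme reaction without inhibitor and -100% = no enzyme wells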
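Step 1, compound plus 15 nM Sfp-PPTase, 15 min, room temperature. Step 2, add rhodamine-CoA (5 uM) and BHQ-2-YbbR (12.5 uM). Step 3, read 525/598 nm fluorescence at 0 and 30 min.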
G9a inh = G9a (human) methyltransferase inhibition; Q96KQ7; G9a H3K9 monomethylation, AlphaScreen, 2 h; Potency, µM (highest dose often 102 µM), inactives show at the highest dose activity, negative = inhibition, most hits filed as inhibitors; actives 8.8% (n = 350,000); AID 504332; note: % is set by controls: 0 for no effect and ±100 for the full control effect; nearly all actives have a fitted effect of over 75% in size
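G9a (20 nM) was preincubated 15 min with compound, then reacted 2 h at room temperature with 500 nM biotin-H3K9 peptide and 20 µM SAM. Monomethyl-H3K9 detected by AlphaScreen using anti-H3K9me1 antibody.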
JMJD2A Tudor = blocks the human JMJD2A Tudor domain; Potency, µM (series often up to 114 µM), without a hit: top-dose activity change, negative = inhibition, hits mostly inhibitors; actives 4.4% (n = 390,000); AlphaScreen JMJD2A-Tudor / H3K4me3 peptide binding; AID 504339; O75164; note: % is set by controls: 0 for no effect and ±100 for the full control effect; nearly all actives have a fitted effect of over 50% in size
Numbers without * were called inactive; ? = inconclusive; nt = no result given; [ ] = remark or other dose. This is a sample that favours compounds with a hit; in the whole collection about 12% have one here. Calls come from the whole dose curve; as a rule, active = well fitted curve in the direction sought with a large enough effect; inconclusive = small, poorly fitted or top-dose-only effect, or another doubt; inactive = no such curve, though single readings can be large; an effect the other way counts as inactive or inconclusive. Potency is the fitted concentration of half-maximal effect.

SMILES	HP1b binding inh	BAZ2B block	Sfp inh	G9a inh	JMJD2A Tudor
C[C@H]1c2cccc(O)c2C(O)=C2C(=O)C3(O)C(O)=C(C(N)=O)C(=O)[C@@H](N(C)C)[C@@H]3[C@@H](O)[C@@H]21 (stereo not given in full)	30%	8.9µM*	nt	5µM*	22µM*
CCCC(=O)Nc1c2c(nn1-c1ccccc1)CSC2	13%[57 µM]	-1%	19%	18%[59 µM]	-24%
COc1ccc(CCNC(=O)Cn2nnc(-c3cccs3)n2)cc1OC	23%	-6%	22%	-28%	-6%
O=C(Cn1cnc([N+](=O)[O-])c1)NCCc1ccccc1	21%	-29%	5%	28µM*	-8%
O=C(Nc1nnc(CCN2CCOCC2)s1)c1ccccc1	-3%	7%	?	45µM*	2%
O=S1(=O)N=C(Oc2ccccc2)c2ccccc21	10%	6%	-7%	-2%[59 µM]	89µM*
CCc1ccccc1NC(=O)CCS(=O)(=O)c1ccc(OC)cc1	?	?	-16%	14µM*	89µM*
CC1=NN(C(N)=S)C(=O)C1N=Nc1cccc(C(=O)O)c1 (stereo not given)	12%	-22%	45µM*	0.71µM*	4µM*
Cc1ccc(C(=O)Oc2oc(-c3ccco3)nc2C=Nc2ccc(Cl)cc2)cc1	18%	-4%	?	50µM*	-8%
Cc1ccc(-c2cc(C(F)F)nc3sc4c(=O)[nH]cnc4c23)cc1	31%	-3%	nt	24%[12.7 µM]	0%
CC1=CC(=NOC(=O)/C=C/c2ccccc2)C=C(C)C1=O	-21%	13µM*	-19%	30%[0.501 µM]	-27%
CCc1ccc(NC(=O)C(CC)Sc2nc3cc4c(cc3c(=O)n2Cc2ccco2)OCO4)cc1 (stereo not given)	5%	4%	45µM*	-12%	-25%
Cc1ccc(NC(=O)CN2C(=O)N/C(=C/c3cc(C)n(-c4cccc(C(=O)O)c4)c3C)C2=O)cc1	?	22µM*	?	13µM*	?
COc1ccc(NC(=O)CSc2nnc(Cn3c(=O)sc4ccccc43)n2C)cc1	55%	-2%	4%	3%[59 µM]	-4%
Cc1ccccc1NC(=O)c1nc(-c2ccncc2)no1	38%	-5%	nt	-4%[59 µM]	-18%
O=C(O)/C=C\C(=O)NNC(=O)c1cc(-c2ccccc2)n[nH]1	20%	28µM*	50µM*	nt	25µM*
COc1ccccc1-c1ccc2ncnc(NCc3cnc(C)cn3)c2c1	nt	nt	-17%	3%[0.501 µM]	nt
COc1ccc(/C=C2\Sc3ccc(C(=O)NCC4CCCO4)cc3N(C)C2=O)cc1 (stereo not given)	-4%	-37%	50µM*	13µM*	?
Cc1cccc(C)c1NC(=O)CSC(=S)N1CCCC1	30%	-1%	-5%	43%	0%
O=C1CN(c2nc(-c3ccccc3)c3ccccc3n2)c2ccccc2N1	20%	8%	2%	-10%[59 µM]	-4%
CCOC(=O)c1c(O)c2c(n(Cc3ccco3)c1=O)CCCC2	25%	1%	-6%	-4%[59 µM]	-10%
O=C(Nc1cccc([N+](=O)[O-])c1)c1cc2ccccc2cc1O	36%	50µM*	0%	?	-7%[11.4 µM]
CCOc1ccc(-c2c(C(=O)N/N=C/C3CCCCC3)nnn2-c2nonc2N)cc1	45%	?	2%	24%	-4%
CCN(C(=O)CSc1nc2ccccc2o1)c1c(N)n(Cc2ccccc2)c(=O)[nH]c1=O	11%	9%	nt	7.1µM*	-11%
O=C(O)Cc1ccc(NC(=O)c2ccc3c(c2)C(=O)N(Cc2ccco2)C3=O)cc1	-29%	-12%	6%	?	35µM*
SMILES	HP1b binding inh	BAZ2B block	Sfp inh	G9a inh	JMJD2A Tudor
CC(C)CCNC(=O)C1CCN(S(=O)(=O)c2ccc3nc4c(c(C(=O)O)c3c2)CCCCC4)CC1	31%	-20%	20%	-9%	-5%
O=C(NS(=O)(=O)c1ccc(F)cc1)O[C@@H]1C(=O)c2cc(Br)ccc2O[C@H]1c1ccc2c(c1)OCO2	nt	nt	-10%	nt	nt
C=CCNC(=S)NNC(=O)c1ccc(OCCC)cc1	46%	-2%	27%	8%[59 µM]	0%
CC(=O)Oc1cc2c3c(c1)/C(=C1/SC(=S)NC1=O)C(=O)N3C(C)(C)C=C2C	?	7.9µM*	35µM*	8.9µM*	11µM*
COc1ccc(CNCc2ccccc2C(F)(F)F)cc1	?	79µM*	-22%	8.9µM*	28µM*
O=C(Cc1ccc(NC(=O)C2CCN(C(=O)C3CCC3)CC2)cc1)Nc1cccc(C(=O)N2CCCCC2)c1	28%	nt	nt	nt	-21%
COc1cccc(CNC(=O)CCCn2nc(C)c3sc4ccccc4c3c2=O)c1	55%	1%	nt	-34%[59 µM]	-5%
Nc1n[nH]c(N)c1N=Nc1ccc2c(c1)OCO2	-5%	40µM*	-8%	9%[59 µM]	?
CCOC(=O)N1CCC(C(=O)NNC(=O)c2ccc(Cl)cc2Cl)CC1	33%	-6%	10%	nt	-9%
COc1ccc2c(c1)-c1nc(NC(=O)c3cccs3)sc1CC2	31%	-11%	-19%	?	-22%
CC(=O)c1cccc(Nc2nc(-c3cccc(C)c3)nc3ccccc23)c1	0%	-7%	nt	7.1µM*	-26%
Cc1ccc(OCC(=O)NCc2cccs2)cc1	37%	6%	-4%	12%[12.7 µM]	7%
Cc1occc1C(=O)Nc1cccnc1	31%	-8%	-9%	?	-7%
CCCCc1cc(=O)oc2c(C)c(OCC(=O)NCc3ccccn3)ccc12	52%	-26%	10%	9%	19%
CN(C)C(=N)c1n[nH]nc1SCc1ccccc1	11%	79µM*	18%	-44%[59 µM]	-17%
C=CCOn1c(=O)c(-c2cc3ccccc3o2)[n+]([O-])c2ccccc21	-10%	-2%	5%	?	14%[11.4 µM]
Cc1ccc2c(c1)c(C)c(C)n2CC(O)CN1CCOCC1 (stereo not given)	10%	1%	1%	-22%[59 µM]	79µM*
COc1cc2nc(N(CCN(C)C)C(=O)c3ccc(S(=O)(=O)N(C)CC4CCCO4)cc3)sc2cc1OC (stereo not given)	28%	?	-1%	32µM*	-19%
CCCc1cc(CN2CCOCC2)c(O)c(CN2CCOCC2)c1O	25µM*	nt	nt	nt	11µM*
CC1CC(C)CN(C(=O)C(C)N(C)CC(=O)Nc2ccc(Cl)cc2)C1 (stereo not given)	?	45µM*	?	50µM*	7.9µM*
Cc1ccc(NC(=O)CC2Sc3ccc(C(F)(F)F)cc3NC2=O)cc1 (stereo not given)	61%	-2%	nt	-5%[59 µM]	-11%

Compound activity deposited in PubChem BioAssay by National Center for Advancing Translational Sciences (NCATS).
